PLK1 PBD inh = blocks phosphopeptide binding to human PLK1 polo-box domain; AID 720504; Potency, µM, for inactives: max response, negative = inhibition, hits mostly inhibitors; P53350; Plk1 PBD binding of FITC phosphopeptide, fluorescence polarization; actives 2.8% (n = 360,000); further: series mostly up to about 57 µM; on the % scale 0 is the no-effect control and ±100 the full control effect; nearly all actives have a fitted effect of over 65% in size
HP1b chromo inh = inhibitors of HP1-beta chromodomain binding to methylated histone tails; P83916; AlphaScreen HP1-beta / biotin-H3K9me3 peptide binding; Potency, µM (highest dose often 114 µM), for inactives: top-dose activity change, negative = inhibition, actives largely listed as inhibitors; actives 0.56% (n = 390,000); AID 540317; further: nearly all actives have a fitted effect of over 70% in size
Target sequence (P83916 whole entry, looked up): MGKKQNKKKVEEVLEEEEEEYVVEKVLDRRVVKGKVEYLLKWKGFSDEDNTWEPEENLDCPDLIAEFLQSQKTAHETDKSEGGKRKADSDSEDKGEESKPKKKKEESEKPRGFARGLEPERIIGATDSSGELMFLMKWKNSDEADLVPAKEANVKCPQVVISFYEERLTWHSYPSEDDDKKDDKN
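Compound inhibition of the preformed complex between 50 nM HP1-beta and 50 nM biotinylated H3K9me3 peptide was read by AlphaScreen. Buffer was PBS pH 7.4 with 0.01% Tween-20. Incubations ran 30 min at room temperature, with 10 ug/mL donor/acceptor beads.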
BAZ2B inh = BAZ2B (human) inhibition; actives 4.4% (n = 360,000); AlphaScreen BAZ2B-H3K14Ac peptide displacement; Potency, µM (series often up to 114 µM), for the others: at the highest dose activity change, negative = inhibition, hits mostly inhibitors; Q9UIF8; AID 504333; further: on the % scale 0 is the no-effect control and ±100 the full control effect; nearly all actives have a fitted effect of over 60% in size
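AlphaScreen displacement of biotin-H3(5-23)K14Ac peptide (50 nM final) from BAZ2B (50 nM final) in PBS pH 7.4, 0.01% Tween-20; complex preformed 30 min RT, then compounds (top 110 uM) 30 min RT, beads 20 min dark.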
G9a block = G9a (human) methyltransferase inhibition; G9a H3K9 monomethylation, AlphaScreen, 2 h; Potency, µM (top dose mostly 102 µM), without a hit: top-dose activity, negative = inhibition, actives largely listed as inhibitors; actives 8.8% (n = 350,000); further: on the % scale 0 is the no-effect control and ±100 the full control effect; nearly all actives have a fitted effect of over 75% in size
Target sequence (Q96KQ7 913-1193 limits assumed): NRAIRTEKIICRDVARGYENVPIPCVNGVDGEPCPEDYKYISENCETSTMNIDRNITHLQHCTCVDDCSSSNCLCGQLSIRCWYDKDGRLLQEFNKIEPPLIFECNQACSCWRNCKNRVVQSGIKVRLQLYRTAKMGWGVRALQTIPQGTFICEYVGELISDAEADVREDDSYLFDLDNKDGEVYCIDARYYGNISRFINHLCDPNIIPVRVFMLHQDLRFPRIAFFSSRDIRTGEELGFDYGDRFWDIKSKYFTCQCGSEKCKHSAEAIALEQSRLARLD
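G9a (20 nM) was preincubated 15 min with compound, then reacted 2 h at room temperature with 500 nM biotin-H3K9 peptide and 20 µM SAM. Monomethyl-H3K9 detected by AlphaScreen using anti-H3K9me1 antibody.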
Sfp inh = Sfp phosphopantetheinyl transferase inhibition | Biochemical Sfp PPTase activity, qHTS | Potency, µM, without a hit: largest response in the series, negative = inhibition, hits mostly inhibitors | actives 3.5% (n = 310,000) | AID 1490;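 further: the enzyme is Sfp with the accession as filed and its product quenches rhodamine fluorescence; 0% = enzyme reaction without inhibitor and -100% = no enzyme wells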
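Compounds were incubated with enzyme (final 15 nM) for 15 min at room temperature before substrate addition started the reaction. Fluorescence at 525 nm excitation, 598 nm emission was recorded immediately and after 30 minutes.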
JMJD2A Tudor inh = JMJD2A Tudor domain (human) inhibition | actives 4.4% (n = 390,000) | AlphaScreen JMJD2A-Tudor / H3K4me3 peptide binding | AID 504339 | Potency, µM (top dose mostly 114 µM), for inactives: top-dose activity change, negative = inhibition, hits mostly inhibitors; further: on the % scale 0 is the no-effect control and ±100 the full control effect; nearly all actives have a fitted effect of over 50% in size
Starred values were filed as active, the others as inactive; ? = inconclusive; . = not tested or not shown; [ ] = another dose, or the depositor's remark. Rows were chosen to be rich in hits. Some 12% of all compounds tested hit in one or more screens of this group. The call rests on the fitted dose curve; in most records, active means well fitted curve in the direction sought with a large enough effect; inconclusive means small, poorly fitted or top-dose-only effect, or another doubt; inactive means no such curve, though single readings can be large; an effect the other way counts as inactive or inconclusive. Potency means the concentration at half of the fitted maximal effect.

SMILES | PLK1 PBD inh | HP1b chromo inh | BAZ2B inh | G9a block | Sfp inh | JMJD2A Tudor inh
CC1CN(C(=O)CCNC(=O)c2ccc(Br)cc2)CC(C)O1 (centres undefined) | -0.2% | 16.2% | -0.8% | -5.1%[0.501 µM] | . | 8.8%
O=C(COc1ccc(/C=N/NC(=O)c2ccc(O)cc2)cc1)Nc1cccc([N+](=O)[O-])c1 | -21.2% | 2.6% | -35.4% | 28.2µM* | -26.4% | -23.8%
Cc1cccc(-c2n[nH]c(=S)n2/N=C/c2ccco2)c1 | -2.8% | 7.1% | -26.3% | . | -25.2% | 7.94µM*
Cc1ccc(C)c(-n2cc(-c3ccc(Cl)cc3)nc2SCC(=O)NC2CCS(=O)(=O)C2)c1 (centres undefined) | 6.8% | -16.5% | ? | 44.7µM* | 7.8% | ?
CCc1nn2c(=O)cc(COC(=O)c3ccc(SC)cc3OC)nc2s1 | 3.8% | 36.4% | 9.1% | 2.8%[12.7 µM] | . | -9.0%
O=C(O)c1ccc(N/N=C/c2ccc(C(F)(F)F)cc2)cc1 | ? | -7.2% | ? | 35.5µM* | -0.5% | -34.9%
Cc1occc1C(=O)N/N=C/C1=C(N2CCOCC2)C(=C/c2ccc(Cl)cc2Cl)/CC1 | -0.7% | 24.2% | . | . | . | -18.8%
Cn1c(-c2ccccc2)cnc1NCc1ccc(F)cc1 | 0.5% | ? | ? | . | -31.8% | 35.5µM*
O=S(=O)(NCCc1csc(-c2ccc(F)cc2)n1)c1ccc(Cl)cc1 | . | 27.4%[57 µM] | 30.4% | 16.9%[59 µM] | . | 15.3%
CCc1nn(CC(=O)NCc2ccc(C)cc2)c(=O)c2cc3occc3n12 | . | 1.8% | -4.3% | 7.7%[59 µM] | . | -24.8%
Cc1ccc(C)c(NC(=O)CCN2CCN(C)CC2)c1 | -9.5% | 15.9% | -5.7% | 11.7% | -1.6% | -13.8%
O=C(O)c1ccc(/C=C2\SC(=Nc3ccccc3)N(c3ccccc3)C2=O)cc1 | -7.7% | 24.5% | -6.9% | ? | 79.4µM* | -18.4%
O=[N+]([O-])c1cc2oc3c(c2c(C=NCc2ccncc2)c1O)CCCC3 | ? | ? | 35.5µM* | ? | ? | 56.2µM*
CN(CC(=O)Nc1ccc(Cl)c(C(F)(F)F)c1)C(=O)/C=C/c1ccco1 | -3.8% | 18.9% | -13.2% | -14.0% | -22.0% | -2.8%
COc1cccc(Nc2ccc(-n3ccnc3)nn2)c1 | 4.2% | 30.6% | -15.1% | 9.6% | 3.6% | -9.2%
O=C(Nc1ncc(Br)s1)C(Cc1ccccc1)n1cccc1 (centres undefined) | -5.3% | -8.4% | 44.7µM* | 44.7µM* | -10.3% | ?
Cc1ccccc1-c1ccc2ncnc(NCCN3CCOCC3)c2c1 | . | . | . | -4.4%[0.501 µM] | 7.4% | .
Oc1ccc(-c2sc(Nc3ccccc3)n[n+]2-c2ccc(F)cc2)cc1 | -20.2% | 10.7% | ? | 35.5µM* | 20.5% | -9.2%
O=Cc1ccc2noc(-c3ccc(F)cc3)c2c1 | 23.8µM* | -4.6% | 2.4% | 0.1%[12.7 µM] | -6.4% | -9.1%
O=C(Nc1cccc(OC(F)(F)F)c1)[C@@H]1O[C@H](CO)[C@H](O)[C@H](O)[C@H]1O | -5.2% | . | . | . | . | .
Cc1cccc(NC(=O)Cn2nnc(C(=O)NCc3cccs3)c2N)c1 | . | 15.2% | . | 8.3%[59 µM] | . | ?
Cc1ccccc1-c1nc(C#N)c(N2CCC(C)CC2)o1 | -3.0% | ? | ? | 35.5µM* | -7.7% | ?
CCOc1cc(C(=O)NCc2ccccc2)ccc1OCC(=O)N1CCOCC1 | -7.6% | 39.4% | -23.0% | -66.3% | 21.6% | -9.2%
CCCOC(=O)c1cccc(NC(=O)c2c(-c3ccccc3Cl)noc2C)c1 | . | 32.8% | 11.5% | 0.4%[59 µM] | . | 12.2%
CN(CC(=O)Nc1ccc(Cl)cc1)C(=O)Cn1[nH]c(=O)c2ccccc2c1=O | -0.9% | 17.5% | 9.0% | 23.9%[2.33 µM] | . | -17.9%
SMILES | PLK1 PBD inh | HP1b chromo inh | BAZ2B inh | G9a block | Sfp inh | JMJD2A Tudor inh
O=C(c1ccco1)N1CCN(Cc2cc(=O)oc3cc(O)ccc23)CC1 | -1.8% | 20.7% | -4.5% | 22.4µM* | . | -10.4%
N#Cc1c[nH]n2c(NC3CCCC3)c(-c3cccc(Br)c3)nc12 | . | 3.0% | -4.2% | -12.7%[59 µM] | . | -25.5%
CC1CCC(N2CC(=O)N(C3CCCC3)C(c3ccc(Cl)cc3)C2=O)CC1 (centres undefined) | . | -3.8% | -0.7% | 0.5%[59 µM] | . | -7.6%
COc1ccc(CN2CCNC(=O)C2CC(=O)N(C)C2CCCCC2)cc1OC (centres undefined) | -2.6% | . | . | . | . | .
COCCNC(=O)c1cc(-c2ccccc2)n(Cc2cc(C)no2)n1 | -14.9% | 9.7% | 5.0% | 10.8%[12.7 µM] | . | -5.6%
O=C(O)c1cccc2c1C(=O)c1ccc(-c3ccc(F)cc3OCc3ccccc3)cc1S2(=O)=O | 21.2µM* | -2.2% | 79.4µM* | -13.1%[0.501 µM] | . | ?
COc1ccc(Cn2c(C)nc3c(c2=O)c2nc4ccccc4nc2n3Cc2ccco2)cc1 | 7.52µM* | ? | . | . | . | ?
COc1ccc(N2CCN(c3nc(Cl)nc(Nc4ccc(F)cc4)n3)CC2)cc1 | -7.3% | 29.9% | ? | 10µM* | -3.8% | -11.0%
COC(=O)c1c(NC(=O)C2CC=CCC2C(=O)O)sc(C(N)=O)c1C (centres undefined) | -23.1% | 10.4% | -4.9% | 17.8µM* | -22.9% | -23.6%
O=C(Nc1ccccc1Sc1ccccc1)c1cnn2c1NC(=C1CC1)C=C2C(F)(F)F | . | 10.4% | . | . | . | .
Cc1cc(C)cc(C(=O)NC(CC(N)=O)c2ccc(N3CCC(Br)CC3)c([N+](=O)[O-])c2)c1 (centres undefined) | -0.2% | 32.9% | -37.0% | ? | 17.2% | -28.7%
CN(Cc1n[nH]c(=S)n1C)S(=O)(=O)c1ccccc1 | -6.2% | 26.0% | 1.6% | . | 6.6% | 5.62µM*
COc1ccc(-c2nc(N3CCCCCC3)sc2C(=O)c2ccccc2)cc1 | -12.4% | 28.4% | 4.1% | 23.9%[59 µM] | -4.7% | 14.5%
O=C(CN1CCN(c2ncccn2)CC1)NCc1ccccc1 | -1.3% | 37.0% | 9.5% | 56.2µM* | 21.5% | -12.9%
CCCN(CCO)CCCc1ccccc1 | 0.0% | ? | ? | ? | ? | 2.82µM*
C/C(Cn1nnc([N+](=O)[O-])n1)=N\NC(=O)c1ccc(O)cc1O | -9.7% | 16.6% | 9.2% | -3.4%[59 µM] | -8.8% | ?
Cc1ccc(S(=O)(=O)CC(=O)Nc2nc3c(C)cccc3s2)cc1 | . | -8.7% | -10.7% | 7.6%[59 µM] | . | -20.5%
CCCn1c(N)c(C(=O)CSc2nc(C)cs2)c(=O)[nH]c1=O | -4.3% | 10.4% | 1.0% | 2.8%[59 µM] | 17.8% | -9.8%
